Assay results published in the supplement of paper PMC8728848.
About 410 targets per protein were measured; listed, in parts, are those with the strongest signals and a random draw of the rest.

Columns and labels:
Experiment in all cases: glycan array binding signal (z-score within array); higher = stronger binding
Settings in all cases: glycan notation: IUPAC condensed, linker removed
Fuc(a1-2)Gal = target: Fuc(a1-2)Gal
Method in brief: (§1)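 The Consortium for Functional Glycomics database supplied 3228 glycan arrays, of which those lacking an available protein sequence were dropped. The binding signal, a within-array Z-score, was averaged across arrays of the same protein sequence and across linkers. Negative scores can be read as non-binding.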

[1] = target: Fuc(a1-2)Gal(b1-3)GlcNAc(b1-3)[Fuc(a1-2)Gal(b1-3)GlcNAc(b1-6)]GalNAc
Method in brief: as §1

[2] = target: Fuc(a1-2)Gal(b1-3)[Fuc(a1-4)]GlcNAc(b1-2)Man(a1-3)[Fuc(a1-2)Gal(b1-3)[Fuc(a1-4)]GlcNAc(b1-2)Man(a1-6)]Man(b1-4)GlcNAc(b1-4)[Fuc(a1-6)]GlcNAc(b1-4)[Fuc(a1-6)]GlcNAc
Method in brief: as §1

[3] = target: Fuc(a1-2)Gal(b1-4)GlcNAc(b1-2)Man(a1-3)[Fuc(a1-2)Gal(b1-4)GlcNAc(b1-2)Man(a1-6)]Man(b1-4)GlcNAc(b1-4)GlcNAc
Method in brief: as §1

[4] = target: Fuc(a1-2)Gal(b1-4)GlcNAc(b1-6)GalNAc
Method in brief: as §1

Fuc(a1-2)Gal6S(b1-4)Glc = target: Fuc(a1-2)Gal6S(b1-4)Glc
Method in brief: as §1

[5] = target: Fuc(a1-2)[Gal(a1-3)]Gal(b1-4)[Fuc(a1-3)]GlcNAc(b1-3)GalNAc
Method in brief: as §1

[6] = target: Fuc(a1-2)[GalNAc(a1-3)]Gal(b1-4)GlcNAc(b1-2)Man(a1-3)[Fuc(a1-2)[GalNAc(a1-3)]Gal(b1-4)GlcNAc(b1-2)Man(a1-6)]Man(b1-4)GlcNAc(b1-4)[Fuc(a1-6)]GlcNAc
Method in brief: as §1

[7] = target: Fuc(a1-2)[GalNAc(a1-3)]Gal(b1-4)[Fuc(a1-3)]GlcNAc(b1-3)GalNAc
Method in brief: as §1

[8] = target: Fuc(a1-3)[GalNAc(b1-4)]GlcNAc
Method in brief: as §1

[9] = target: Fuc(a1-3)[GalNAc(b1-4)]GlcNAc6S
Method in brief: as §1

Gal(a1-2)Gal = target: Gal(a1-2)Gal
Method in brief: as §1

[10] = target: Gal(a1-3)Gal(b1-4)GlcNAc(b1-6)GalNAc
Method in brief: as §1

[11] = target: Gal(b1-3)GalNAc(b1-4)[Neu5Ac(a2-3)]Gal(b1-4)Glc
Method in brief: as §1

[12] = target: Gal(b1-3)GlcNAc(b1-2)[Gal(b1-3)GlcNAc(b1-6)]Man(a1-6)[Gal(b1-3)GlcNAc(b1-2)Man(a1-3)]Man(b1-4)GlcNAc(b1-4)GlcNAc
Method in brief: as §1

[13] = target: Gal(b1-3)GlcNAc(b1-3)Gal(b1-4)GlcNAc(b1-2)Man(a1-3)[Gal(b1-3)GlcNAc(b1-3)Gal(b1-4)GlcNAc(b1-2)Man(a1-6)]Man(b1-4)GlcNAc(b1-4)GlcNAc
Method in brief: as §1

[14] = target: Gal(b1-3)GlcNAc(b1-3)Gal(b1-4)[Fuc(a1-3)]GlcNAc(b1-6)[Gal(b1-3)GlcNAc(b1-3)]Gal(b1-4)Glc
Method in brief: as §1

[15] = target: Gal(b1-3)GlcNAc(b1-6)GalNAc
Method in brief: as §1

[16] = target: Gal(b1-3)[Neu5Ac(a2-6)]GalNAc
Method in brief: as §1

[17] = target: Gal(b1-4)GalNAc(a1-3)[Fuc(a1-2)]Gal(b1-4)GlcNAc
Method in brief: as §1

[18] = target: Gal(b1-4)GlcNAc(b1-2)Man(a1-3)[Gal(b1-4)GlcNAc(b1-2)Man(a1-6)][GlcNAc(b1-4)]Man(b1-4)GlcNAc(b1-4)[Fuc(a1-6)]GlcNAc
Method in brief: as §1

[19] = target: Gal(b1-4)GlcNAc(b1-2)[Gal(b1-4)GlcNAc(b1-4)]Man(a1-3)[Gal(b1-4)GlcNAc(b1-2)Man(a1-6)]Man(b1-4)GlcNAc(b1-4)GlcNAc
Method in brief: as §1

Gal3S(b1-4)GlcNAc = target: Gal3S(b1-4)GlcNAc
Method in brief: as §1

[20] = target: Gal3S(b1-4)[Fuc(a1-3)]GlcNAc
Method in brief: as §1

Gal3S6S(b1-4)GlcNAc6S = target: Gal3S6S(b1-4)GlcNAc6S
Method in brief: as §1

Gal4S6S(b1-4)GlcNAc = target: Gal4S6S(b1-4)GlcNAc
Method in brief: as §1

GalNAc(b1-4)Gal(b1-4)Glc = target: GalNAc(b1-4)Gal(b1-4)Glc
Method in brief: as §1

GalNAc(b1-4)GlcNAc = target: GalNAc(b1-4)GlcNAc
Method in brief: as §1

[21] = target: Glc(a1-4)Glc(a1-4)Glc(a1-4)Glc
Method in brief: as §1

Glc(a1-6)Glc(a1-6)Glc = target: Glc(a1-6)Glc(a1-6)Glc
Method in brief: as §1

[22] = target: Glc(a1-6)Glc(a1-6)Glc(a1-6)Glc
Method in brief: as §1

[23] = target: GlcNAc(b1-3)Gal(b1-4)GlcNAc(b1-3)Gal(b1-4)GlcNAc
Method in brief: as §1

[24] = target: GlcNAc(b1-3)Gal(b1-4)GlcNAc(b1-3)Gal(b1-4)GlcNAc(b1-3)Gal(b1-4)GlcNAc(b1-2)Man(a1-3)[GlcNAc(b1-3)Gal(b1-4)GlcNAc(b1-3)Gal(b1-4)GlcNAc(b1-3)Gal(b1-4)GlcNAc(b1-2)Man(a1-6)]Man(b1-4)GlcNAc(b1-4)GlcNAc
Method in brief: as §1

[25] = target: GlcNAc(b1-3)[GlcNAc(b1-4)][GlcNAc(b1-6)]GlcNAc
Method in brief: as §1

Man(a1-3)[Man(a1-6)]Man = target: Man(a1-3)[Man(a1-6)]Man
Method in brief: as §1

[26] = target: Man(a1-3)[Man(a1-6)]Man(a1-6)[Man(a1-3)]Man
Method in brief: as §1

[27] = target: Man(a1-3)[Man(a1-6)]Man(b1-4)GlcNAc(b1-4)[Fuc(a1-6)]GlcNAc
Method in brief: as §1

Man(a1-6)Man = target: Man(a1-6)Man
Method in brief: as §1

[28] = target: Neu5Ac(a2-3)Gal(b1-3)GlcNAc(b1-2)Man(a1-3)[Neu5Ac(a2-3)Gal(b1-3)GlcNAc(b1-2)Man(a1-6)]Man(b1-4)GlcNAc(b1-4)GlcNAc
Method in brief: as §1

[29] = target: Neu5Ac(a2-3)Gal(b1-4)GlcNAc(b1-2)Man
Method in brief: as §1

[30] = target: Neu5Ac(a2-3)Gal(b1-4)GlcNAc(b1-2)Man(a1-3)[GlcNAc(b1-4)][Neu5Ac(a2-3)Gal(b1-4)GlcNAc(b1-2)Man(a1-6)]Man(b1-4)GlcNAc(b1-4)GlcNAc
Method in brief: as §1

[31] = target: Neu5Ac(a2-3)Gal(b1-4)GlcNAc(b1-2)Man(a1-3)[Neu5Ac(a2-3)Gal(b1-4)GlcNAc(b1-2)Man(a1-6)]Man(b1-4)GlcNAc(b1-4)[Fuc(a1-6)]GlcNAc
Method in brief: as §1

[32] = target: Neu5Ac(a2-3)Gal(b1-4)GlcNAc(b1-3)Gal
Method in brief: as §1

[33] = target: Neu5Ac(a2-3)Gal(b1-4)GlcNAc(b1-3)Gal(b1-4)GlcNAc(b1-3)Gal(b1-4)GlcNAc(b1-2)Man(a1-3)[Neu5Ac(a2-3)Gal(b1-4)GlcNAc(b1-3)Gal(b1-4)GlcNAc(b1-3)Gal(b1-4)GlcNAc(b1-2)Man(a1-6)]GalNAc
Method in brief: as §1

[34] = target: Neu5Ac(a2-3)Gal(b1-4)[Fuc(a1-3)]GlcNAc6S
Method in brief: as §1

[35] = target: Neu5Ac(a2-3)[GalNAc(b1-4)]Gal(b1-4)Glc
Method in brief: as §1

[36] = target: Neu5Ac(a2-6)Gal(b1-4)GlcNAc(b1-2)Man(a1-6)[GlcNAc(b1-2)Man(a1-3)]Man(b1-4)GlcNAc(b1-4)GlcNAc
Method in brief: as §1

[37] = target: Neu5Ac(a2-6)Gal(b1-4)GlcNAc(b1-3)Gal(b1-4)GlcNAc(b1-3)Gal(b1-4)GlcNAc(b1-2)Man(a1-3)[Neu5Ac(a2-6)Gal(b1-4)GlcNAc(b1-3)Gal(b1-4)GlcNAc(b1-3)Gal(b1-4)GlcNAc(b1-2)Man(a1-6)]GalNAc
Method in brief: as §1

[38] = target: Neu5Ac(a2-6)Gal(b1-4)GlcNAc(b1-3)Gal(b1-4)GlcNAc(b1-6)[Gal(b1-3)]GalNAc
Method in brief: as §1

[39] = target: Neu5Ac(a2-6)Gal(b1-4)GlcNAc(b1-3)[Neu5Ac(a2-6)Gal(b1-4)GlcNAc(b1-6)]GalNAc
Method in brief: as §1

[40] = target: Neu5Gc(a2-8)Neu5Gc(a2-3)Gal(b1-4)GlcNAc(b1-3)Gal(b1-4)GlcNAc
Method in brief: as §1

[41] = target: Neu5Gc(a2-8)Neu5Gc(a2-6)Gal(b1-4)GlcNAc
Method in brief: as §1

B1: Clone730PsrP (Streptococcus pneumoniae) (protein)
chain: MDHHHHHHHHHHASENLYFQGAMVVGSQTAAATEATAKKVEEDRKKPASDYVASVTNVNLQSYAKRRKRSVDSIEQLLASIKNAAVFSGNTIVNGAPAINASLNIAKSETKVYTGEGVDSVYRVPIYYKLKVTNDGSKLTFTYTVTYVNPKTNDLGNISSMRPGYSIYNSGTSTQTMLTLGSDLGKPSGVKNYITDKNGRQVLSYNTSTMTTQGSGYTWGNGAQMNGFFAKKGYGLTSSWTVPITGTDTSFTFTPYAARTDRIGINYFNGGGKVVESSTT
glycan array binding signal (z-score) (Fuc(a1-2)Gal): 0.412 | glycan array binding signal (z-score) [1]: 1.96 | glycan array binding signal (z-score) [2]: -0.364 | glycan array binding signal (z-score) [3]: -0.472 | glycan array binding signal (z-score) [4]: 1.79 | glycan array binding signal (z-score) (Fuc(a1-2)Gal6S(b1-4)Glc): -0.11 | glycan array binding signal (z-score) [5]: -0.513 | glycan array binding signal (z-score) [6]: 2.17 | glycan array binding signal (z-score) [7]: 0.059 | glycan array binding signal (z-score) [8]: 0.389 | glycan array binding signal (z-score) [9]: 0.499 | glycan array binding signal (z-score) (Gal(a1-2)Gal): -0.461 | glycan array binding signal (z-score) [10]: -0.459 | glycan array binding signal (z-score) [11]: 2.82 | glycan array binding signal (z-score) [12]: 19.3 | glycan array binding signal (z-score) [13]: -0.281 | glycan array binding signal (z-score) [14]: -0.518 | glycan array binding signal (z-score) [15]: -0.605 | glycan array binding signal (z-score) [16]: -0.508 | glycan array binding signal (z-score) [17]: -0.441 | glycan array binding signal (z-score) [18]: -0.249 | glycan array binding signal (z-score) [19]: -0.616 | glycan array binding signal (z-score) (Gal3S(b1-4)GlcNAc): 0.189 | glycan array binding signal (z-score) [20]: 0.82 | glycan array binding signal (z-score) (Gal3S6S(b1-4)GlcNAc6S): -0.38 | glycan array binding signal (z-score) (Gal4S6S(b1-4)GlcNAc): -0.324 | glycan array binding signal (z-score) (GalNAc(b1-4)Gal(b1-4)Glc): 1.39 | glycan array binding signal (z-score) (GalNAc(b1-4)GlcNAc): 0.829 | glycan array binding signal (z-score) [21]: 2.03 | glycan array binding signal (z-score) (Glc(a1-6)Glc(a1-6)Glc): -0.273 | glycan array binding signal (z-score) [22]: 2.73 | glycan array binding signal (z-score) [23]: -0.488 | glycan array binding signal (z-score) [24]: -0.481 | glycan array binding signal (z-score) [25]: -0.013 | glycan array binding signal (z-score) (Man(a1-3)[Man(a1-6)]Man): 0.888 | glycan array binding signal (z-score) [26]: 2.14 | glycan array binding signal (z-score) [27]: -0.591 | glycan array binding signal (z-score) (Man(a1-6)Man): 3.24 | glycan array binding signal (z-score) [28]: 0.657 | glycan array binding signal (z-score) [29]: 1.83 | glycan array binding signal (z-score) [30]: -0.507 | glycan array binding signal (z-score) [31]: -0.658 | glycan array binding signal (z-score) [32]: -0.586 | glycan array binding signal (z-score) [33]: 1.38 | glycan array binding signal (z-score) [34]: 1.98 | glycan array binding signal (z-score) [35]: -0.647 | glycan array binding signal (z-score) [36]: -0.372 | glycan array binding signal (z-score) [37]: 0.355 | glycan array binding signal (z-score) [38]: -0.382 | glycan array binding signal (z-score) [39]: -0.567 | glycan array binding signal (z-score) [40]: -0.565 | glycan array binding signal (z-score) [41]: -0.41
